According to ChEMBL document CHEMBL3988442, “University of Dundee, Small-Polar-MMV Screening Library” (2021):
Hit rate of the full screen: of about 69,000 compounds, about 1,000 (1.4%) showed an effect of 50% or more. The full list was thinned out, with strong results kept by preference.

System: Leishmania donovani
Experiment: Leishmania intramacrophage assay
Type: functional, organism-based
Design: scale not given: in the data most compounds retested in dose-response had high values

CCc1c(C)sc2c1c(N)nc(=O)n2CCCN(C)C
Percent Effect (30.3 µM, […]): 34.84%

CCn1ccnc1CN(C)c1nc(-c2ccc(Cl)cc2)nc2c1CNC2
Percent Effect (30.3 µM, […]): 20.89%

Cc1nnc([C@@]23CCO[C@@H]2CCN(S(=O)(=O)c2cccnc2)C3)o1
Percent Effect (30.3 µM, […]): 17.24%

NCC(CO)Cc1ccc(C(F)(F)F)cc1 (stereo not drawn)
Percent Effect (30.3 µM, […]): 17.17%

Cc1ccccc1-n1cc(CNc2ncnc3c2CCNCC3)cn1
Percent Effect (30.3 µM, […]): 29.71%

Cc1nc(COC(=O)c2cccnc2C)no1
Percent Effect (30.3 µM, […]): 42.97%

Cc1cccc(-n2cc(CNc3ncnc4c3CCNCC4)cn2)c1
Percent Effect (30.3 µM, […]): 61.6%

O=C1CCN(C(=O)c2csc(-c3ccc(C(F)(F)F)cc3)n2)CCN1
Percent Effect (30.3 µM, […]): -4.65%

CCOC(=O)c1ccc(NC(=O)c2cc3c([nH]c2=O)CCCC3)cc1
Percent Effect (30.3 µM, […]): 34.55%

O=C(C(C1CC1)C1CC1)N1CCC(n2ccnn2)CC1
Percent Effect (30.3 µM, […]): 12.14%

COCCCN1CC2(CCCCN2C(C)=O)CC1=O (stereo not drawn)
Percent Effect (30.3 µM, […]): 13.42%

CC(CNc1cncc(-n2cccn2)n1)N(C)c1ccccc1 (stereo not drawn)
Percent Effect (30 µM, 30.03 µM): 31.44%

NC(=O)C1CCN(C(=O)Cc2ccc(Cl)c(Cl)c2)CC1
Percent Effect (30.3 µM, […]): 12.37%

Cc1cccc(OCC2CCCN(C(=O)CN(C)C3CCNCC3)C2)c1 (stereo not drawn)
Percent Effect (30.3 µM, […]): 48.81%

Cn1cc(-c2cc(-c3cnn(C)c3)n(CC(=O)NC3CC3)n2)cn1
Percent Effect (30.3 µM, […]): -1.984%

O=C(O)C1CN(c2cncc(Cc3ccccc3)n2)C1
Percent Effect (30.3 µM, […]): 57.22%

COCCC1(CNC(=O)NCC2CN(C)CCN2C)CCC1 (stereo not drawn)
Percent Effect (30.3 µM, […]): 8.791%

FC1(F)CCN(Cc2ccncc2)CC12CCN(c1cccnc1)C2.O=C(O)C(F)(F)F.O=C(O)C(F)(F)F.O=C(O)C(F)(F)F (stereo not drawn)
Percent Effect (30.3 µM, […]): 38.61%

COC(=O)N1CCCC(C(=O)Nc2nc(C)c(SC)s2)C1 (stereo not drawn)
Percent Effect (30.3 µM, […]): 9.664%

CCOCCC(=O)NC(Cc1ccc(C)cc1)c1ccccn1 (stereo not drawn)
Percent Effect (30.3 µM, […]): 16.59%

Cc1ccnc(N2CCC(NCCOc3ccccc3)CC2)n1
Percent Effect (30.3 µM, […]): 18.71%

CCCc1cc(C(=O)N2CCOC(c3nc(-c4cccs4)no3)C2)no1 (stereo not drawn)
Percent Effect (30 µM, 30.03 µM): 23.21%

CCC(=O)c1ccccc1NN1c2ccccc2C(=O)C1(C)OC (stereo not drawn)
Percent Effect (30.3 µM, […]): 62.96%

CCC(C)Oc1ccc(CNCCc2c[nH]cn2)cc1Cl (stereo not drawn)
Percent Effect (30.3 µM, […]): 99.79%

O=C(CCc1ccco1)NS(=O)(=O)N1CCOc2ccccc21
Percent Effect (30.3 µM, […]): 39.68%

O=C(O)C(F)(F)F.O=C(O)C(F)(F)F.O=C1NC2(CCN(Cc3cccs3)CC2)CC1c1ccncc1 (stereo not drawn)
Percent Effect (30.3 µM, […]): 15.69%

Cc1noc(C)c1CN1CCC(NC(=O)OC(C)(C)C)CC1
Percent Effect (30.3 µM, […]): 3.614%

Cc1ccccc1CC1(CO)CCCN(c2ncncc2C(C)C)C1 (stereo not drawn)
Percent Effect (30.3 µM, […]): 60.98%

CS(=O)(=O)N1CCC2(CC1)CC(NCc1ccco1)c1ccccc12.O=C(O)C(F)(F)F (stereo not drawn)
Percent Effect (30.3 µM, […]): 16.74%

FC1(F)CCN(Cc2cccnc2)CC12CCN(c1ccccc1)C2.O=C(O)C(F)(F)F.O=C(O)C(F)(F)F.O=C(O)C(F)(F)F (stereo not drawn)
Percent Effect (30.3 µM, […]): 99.13%

Cc1[nH]c2c(F)cccc2c1CC(=O)N1CCCC(N)CC1 (stereo not drawn)
Percent Effect (30.3 µM, […]): -7.725%

O=C(Nc1cc(C(F)(F)F)c[nH]c1=O)C1CCNCC1
Percent Effect (30.3 µM, […]): 29.22%

CN1CC(=O)N(c2ccccc2)CC12CCN(C(=O)c1cnccn1)C2.O=C(O)C(F)(F)F (stereo not drawn)
Percent Effect (30.3 µM, […]): 4.293%

CCn1nccc1CN(C)C(=O)Cn1cc2c(n1)c(C)nn2CC
Percent Effect (30.3 µM, […]): 72.98%

CO[C@@H]1CO[C@@]2(CCCN(Cc3nc(C)cs3)C2)C1.O=C(O)C(F)(F)F
Percent Effect (30.3 µM, […]): 100.6%

CS(=O)(=O)NCc1cn2c(n1)CN(Cc1cccnc1)CC2.O=C(O)C(F)(F)F.O=C(O)C(F)(F)F
Percent Effect (30.3 µM, […]): 33.92%

CC(C)COc1cccc(-c2nc3c([nH]2)CCNC3)c1
Percent Effect (30.3 µM, […]): 95.75%

COC(=O)CCCC(=O)N(C)CC1Cc2ccccc2CN1C (stereo not drawn)
Percent Effect (30.3 µM, […]): 11.82%

COc1ccc([C@@H]2C[C@H](NC(C)=O)C[C@H](CCc3ccccc3)O2)cn1
Percent Effect (30.3 µM, […]): 22.12%

COCCn1cc(C(=O)N2CCCC2c2ccncc2)c2ccccc21 (stereo not drawn)
Percent Effect (30.3 µM, […]): -8.376%

CSc1nccc(N2CCC3(CCCN(Cc4ccc(F)cc4)C3)C2)n1 (stereo not drawn)
Percent Effect (30.3 µM, […]): 14.67%

Cc1cn2c(n1)C(CNCc1ccc(C)s1)CCC2 (stereo not drawn)
Percent Effect (30.3 µM, […]): -5.269%

Cc1cn2c(n1)C(CNCC1=Cc3ccccc3OC1)CCC2 (stereo not drawn)
Percent Effect (30.3 µM, […]): 8.139%

Cc1cn2c(n1)C(CNCC1=Cc3cc(Cl)ccc3OC1)CCC2 (stereo not drawn)
Percent Effect (30.3 µM, […]): 69.51%

CCc1ocnc1C(=O)N1CCCC(n2nc(C)nc2C)C1 (stereo not drawn)
Percent Effect (30 µM): 15.71%

NC(=O)c1cn[nH]c1C1CCCN1C(=O)COc1ccccc1 (stereo not drawn)
Percent Effect (30.3 µM, […]): 17.94%

CC(NC(=O)CCCc1nc(C(C)(C)C)no1)c1ccccn1 (stereo not drawn)
Percent Effect (30 µM): -2.756%

Cc1nc(CN2C(=O)CC[C@@H]3[C@H]2CCN3C2CCOC2)cs1.O=C(O)C(F)(F)F (stereo partly drawn)
Percent Effect (30.3 µM, […]): -26.48%

COC(=O)C(NC(=O)CC(C)C)c1cc(F)ccc1F (stereo not drawn)
Percent Effect (30 µM): 17.07%

COC(=O)C(NC(=O)COC1CCCC1)c1cc(F)ccc1F (stereo not drawn)
Percent Effect (30 µM, 30.03 µM): 54.06%

COC(=O)C(NC(=O)C1CCCC1)c1cc(F)ccc1F (stereo not drawn)
Percent Effect (30 µM): 13.67%

O=C1CC2(CCCCN2C(=O)c2ccsc2)CN1CC1CC1 (stereo not drawn)
Percent Effect (30 µM, 30.03 µM): 15.53%

Cc1cnn(CC(=O)Nc2cc(-n3nnnc3C3CC3)ccc2F)c1
Percent Effect (30.3 µM, […]): 1.472%

Cc1nn(C)c2nc(N3CCCCC3c3ccc(F)cc3)sc12 (stereo not drawn)
Percent Effect (30.3 µM, […]): 66.72%

Cc1nn(C)c2nc(N3CCCCC3c3nccs3)sc12 (stereo not drawn)
Percent Effect (30.3 µM, […]): 21.88%

Cc1nn(C)c2nc(N3CCCC3c3nccs3)sc12 (stereo not drawn)
Percent Effect (30.3 µM, […]): 4.253%

CCC(C)NC(=O)c1cc(Br)c2c(c1)OCCO2 (stereo not drawn)
Percent Effect (30 µM): 30.6%

COCCN1CCc2c(c(COc3cccnc3)nn2C)C1.O=C(O)C(F)(F)F.O=C(O)C(F)(F)F
Percent Effect (30.3 µM, […]): 24.9%

Cn1nc(COc2cccnc2)c2c1CCN(Cc1ccco1)C2.O=C(O)C(F)(F)F.O=C(O)C(F)(F)F
Percent Effect (30.3 µM, […]): 17.65%

Cn1nc(COc2cccnc2)c2c1CCN(CC1CC1)C2.O=C(O)C(F)(F)F.O=C(O)C(F)(F)F
Percent Effect (30.3 µM, […]): 98.75%

NC(=O)c1ccc(N2CCCCC2)c(NC(=O)c2cc(F)ccc2F)c1
Percent Effect (30.3 µM, […]): -1.673%

NC(=O)c1ccc(N2CCCCC2)c(NC(=O)c2cc(Br)ccc2F)c1
Percent Effect (30 µM, 30.03 µM): 59.99%

NC(=O)c1ccc(N2CCCCC2)c(NC(=O)c2cc(Br)ccc2Cl)c1
Percent Effect (30.3 µM, […]): 19.23%

Cc1nnsc1C(=O)N1CCCC(c2nccn2Cc2cscn2)C1 (stereo not drawn)
Percent Effect (30.3 µM, […]): -3.035%

O=C(NC[C@]12COC[C@H]1CN(Cc1cccc(F)c1)C2)c1ccco1
Percent Effect (30.3 µM, […]): 61.24%

Cc1ccsc1CN1C[C@@H]2COC[C@]2(CNC(=O)c2ccco2)C1.O=C(O)C(F)(F)F
Percent Effect (30.3 µM, […]): 31.86%

Cn1cc(CN2C[C@@H]3COC[C@]3(CNC(=O)c3ccco3)C2)cn1.O=C(O)C(F)(F)F
Percent Effect (30.3 µM, […]): -2.896%

CNC(=O)NCC(CO)Cc1ccccc1OC(F)(F)F (stereo not drawn)
Percent Effect (30.3 µM, […]): 7.334%

CC(c1cccc(-c2ncc(C#N)c(N)n2)c1)N(C)C (stereo not drawn)
Percent Effect (30.3 µM, […]): -18.48%

CC(c1cccc(-c2ncccc2C#N)c1)N(C)C (stereo not drawn)
Percent Effect (30.3 µM, […]): 54.7%

CC(c1cccc(-c2ncccc2F)c1)N(C)C (stereo not drawn)
Percent Effect (30.3 µM, […]): 42.01%

Cc1cccc(C(=O)N2C[C@@H]3[C@H](CC(=O)Nc4cccnc4)[C@@H]3C2)n1.O=C(O)C(F)(F)F.O=C(O)C(F)(F)F
Percent Effect (30.3 µM, […]): 3.537%

N#Cc1ccnc(N2CCN(C(=O)c3ccc4c(c3)CCO4)CC2)c1
Percent Effect (30.3 µM, […]): -46.75%

c1cc(-c2cncnc2)cc(-c2ccn(CC3CCNC3)n2)c1 (stereo not drawn)
Percent Effect (30.3 µM, […]): 5.053%

Cc1nccc(-c2cccc(-c3ccn(CC4CCNC4)n3)c2)n1 (stereo not drawn)
Percent Effect (30.3 µM, […]): -9.02%

Cc1ccsc1-c1cccc(-c2ccn(CC3CCNC3)n2)c1 (stereo not drawn)
Percent Effect (30.3 µM, […]): 82.16%

Cc1ccc(CN(C)C(=O)NCC(C)(C)CCS(C)(=O)=O)s1
Percent Effect (30.3 µM, […]): 20%

CCNCc1ccc(OCc2ccc3c(c2)OCCO3)cc1.Cl
Percent Effect (30.3 µM, […]): 21.82%

CCCNCc1ccc(OCc2ccc3c(c2)OCCO3)cc1.Cl
Percent Effect (30.3 µM, […]): 67.66%

CNCc1ccc(OCc2ccc3c(c2)OCCO3)cc1.Cl
Percent Effect (30.3 µM, […]): 22.52%

CN1CCC(c2nnc3ccc(C(=O)NC4CCCC4)cn23)C1.O=C(O)C(F)(F)F (stereo not drawn)
Percent Effect (30.3 µM, […]): 23.32%

Fc1ccc2[nH]c(C3CCCN3CCCn3cccn3)nc2c1 (stereo not drawn)
Percent Effect (30.3 µM, […]): 2.015%

O=C(CN1CCCC1c1nc2cc(F)ccc2[nH]1)NCc1ccccn1 (stereo not drawn)
Percent Effect (30.3 µM, […]): 34.7%

Fc1ccc2[nH]c(C3CCCN3CCc3ccccn3)nc2c1 (stereo not drawn)
Percent Effect (30 µM, 30.03 µM): 50.9%

Cc1ccc(C(=O)N2C[C@@H]3COC[C@]3(COc3cccnc3)C2)cn1
Percent Effect (30 µM, 30.03 µM): 15.47%

CC1CN(CC(=O)Nc2nncs2)CCN1c1nccs1 (stereo not drawn)
Percent Effect (30 µM, 30.03 µM): 5.617%

CC1CN(CC(=O)Nc2ccncc2)CCN1c1nccs1 (stereo not drawn)
Percent Effect (30 µM): 51.62%

CC1CN(CC(=O)Nc2cccnc2)CCN1c1nccs1 (stereo not drawn)
Percent Effect (30 µM, 30.03 µM): 19.22%

CN(Cc1csc(-c2cccs2)n1)Cc1cccnc1N
Percent Effect (30.3 µM, […]): 54.27%

Cc1nc(CN(C)Cc2csc(-c3cccs3)n2)co1
Percent Effect (30.3 µM, […]): 17.38%

CN(Cc1csc(-c2cccs2)n1)Cc1ncccc1C(=O)O
Percent Effect (30.3 µM, […]): 21.95%

Cc1cc(C)nc(N2CCC(c3cccc(CCC(=O)O)n3)CC2)n1
Percent Effect (30.3 µM, […]): -9.293%

COc1ccc(CN2CCc3ncnc(C4CCOC4)c3CC2)cc1.O=C(O)C(F)(F)F (stereo not drawn)
Percent Effect (30 µM, 30.03 µM): 20.96%

CCOCc1ccccc1NC(=O)NC1CCN(C2CCCC2)C1 (stereo not drawn)
Percent Effect (30.3 µM, […]): -2.945%

CN(C)c1ncc(CN2CCOC(C(=O)Nc3ccccc3)C2)cn1 (stereo not drawn)
Percent Effect (30 µM, 30.03 µM): -7.564%

Cc1cc(C)c(CNC(=O)N2CCCC2c2cccn2C)c(=O)[nH]1 (stereo not drawn)
Percent Effect (30 µM, 30.03 µM): 13.7%

CSCC[C@@H](CO)NC(=O)c1ccc2nc(NS(C)(=O)=O)sc2c1
Percent Effect (30.3 µM, […]): -13.25%

C[C@@H](CO)NC(=O)c1ccc2nc(NS(C)(=O)=O)sc2c1
Percent Effect (30.3 µM, […]): 55.63%

CC(CO)NC(=O)c1ccc2[nH]/c(=N\S(C)(=O)=O)sc2c1 (stereo not drawn)
Percent Effect (30.3 µM, […]): -35.22%

CC(C)c1nn(C)c(N(C)C)c1CNC1CCCOc2ccccc21 (stereo not drawn)
Percent Effect (30.3 µM, […]): 11.28%

Cc1c(C(=O)N2CCC(N3CCCCC3)CC2)n(C)c2ccc(Cl)cc12
Percent Effect (30.3 µM, […]): 83.29%

Cc1c(C(=O)N2CCOCC2)n(C)c2ccc(Cl)cc12.Cl
Percent Effect (30.3 µM, […]): 19.33%

Cc1c(C(=O)N2CCN(C)CC2)n(C)c2ccc(Cl)cc12
Percent Effect (30.3 µM, […]): 11.88%
